In the supplement of paper PMC11732987, “Enantioselective OTUD7B fragment discovery through chemoproteomics screening and high-throughput optimisation” (Communications Chemistry, 2025):

What was measured:
Test in all cases: log2 ratio of Biotin-Ahx-Ub-VS probe labelling (fragment/DMSO); higher = less target engagement (more negative = stronger competition), active = hit call of the paper (q ≤ 0.05, log2 ratio ≤ -1)
Details in all cases: compound concentration: 200 uM; treatment time: 3 h
USP19 = target: T1, USP19 (UniProt O94966)
T1 sequence (whole entry): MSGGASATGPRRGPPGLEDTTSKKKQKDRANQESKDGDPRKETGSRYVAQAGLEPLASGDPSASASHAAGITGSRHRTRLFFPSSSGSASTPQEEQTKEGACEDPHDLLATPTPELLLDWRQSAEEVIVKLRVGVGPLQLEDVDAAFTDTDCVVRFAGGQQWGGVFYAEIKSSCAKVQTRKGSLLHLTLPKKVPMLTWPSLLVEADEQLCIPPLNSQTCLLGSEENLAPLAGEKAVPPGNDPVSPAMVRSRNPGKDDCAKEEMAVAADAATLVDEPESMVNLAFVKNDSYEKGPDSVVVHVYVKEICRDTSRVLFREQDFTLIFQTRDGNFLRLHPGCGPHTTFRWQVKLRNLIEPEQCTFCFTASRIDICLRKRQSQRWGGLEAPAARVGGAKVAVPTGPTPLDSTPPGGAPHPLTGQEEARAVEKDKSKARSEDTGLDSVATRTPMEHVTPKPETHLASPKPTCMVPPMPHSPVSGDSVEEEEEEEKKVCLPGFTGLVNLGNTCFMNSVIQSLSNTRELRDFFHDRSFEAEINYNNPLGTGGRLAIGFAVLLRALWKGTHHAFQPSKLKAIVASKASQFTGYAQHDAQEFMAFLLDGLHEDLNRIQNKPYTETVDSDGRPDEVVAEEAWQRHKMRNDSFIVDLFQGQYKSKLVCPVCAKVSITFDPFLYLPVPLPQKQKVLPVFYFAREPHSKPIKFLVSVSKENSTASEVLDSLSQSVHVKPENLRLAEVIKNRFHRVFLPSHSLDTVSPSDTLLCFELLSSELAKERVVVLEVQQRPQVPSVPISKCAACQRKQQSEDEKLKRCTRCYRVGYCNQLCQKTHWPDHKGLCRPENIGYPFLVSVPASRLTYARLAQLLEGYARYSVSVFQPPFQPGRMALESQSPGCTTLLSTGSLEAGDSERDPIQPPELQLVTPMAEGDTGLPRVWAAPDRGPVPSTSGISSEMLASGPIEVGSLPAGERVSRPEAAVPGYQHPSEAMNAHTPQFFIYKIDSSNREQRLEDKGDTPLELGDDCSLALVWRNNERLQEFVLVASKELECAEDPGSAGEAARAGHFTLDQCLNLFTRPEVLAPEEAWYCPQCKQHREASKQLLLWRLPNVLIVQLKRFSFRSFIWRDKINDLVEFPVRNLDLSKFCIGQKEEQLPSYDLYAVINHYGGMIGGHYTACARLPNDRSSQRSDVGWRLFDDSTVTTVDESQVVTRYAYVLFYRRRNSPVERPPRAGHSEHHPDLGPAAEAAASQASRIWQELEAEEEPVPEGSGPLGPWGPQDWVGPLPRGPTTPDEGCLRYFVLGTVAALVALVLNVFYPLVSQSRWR
Procedure, shortened: (§1)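 Labelled DUBs from HEK293T lysate were NeutrAvidin-enriched, digested with LysC and trypsin, and run by diaPASEF LC-MS/MS. Before that, each 495 µg sample in Tris/CHAPS/IGEPAL buffer with protease inhibitors was treated in triplicate with fragment at 200 µM or vehicle for 3 h, then with Biotin-Ahx-Ub-VS at 0.5 µM final for 1 h. Values are average log2 ratios of fragment over vehicle by unpaired t-test, based on global-median-normalised Spectronaut label-free quantities from proteins with ≥2 unique peptides.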

USP22 = target: T2, USP22 (UniProt Q9UPT9)
T2 sequence (whole entry): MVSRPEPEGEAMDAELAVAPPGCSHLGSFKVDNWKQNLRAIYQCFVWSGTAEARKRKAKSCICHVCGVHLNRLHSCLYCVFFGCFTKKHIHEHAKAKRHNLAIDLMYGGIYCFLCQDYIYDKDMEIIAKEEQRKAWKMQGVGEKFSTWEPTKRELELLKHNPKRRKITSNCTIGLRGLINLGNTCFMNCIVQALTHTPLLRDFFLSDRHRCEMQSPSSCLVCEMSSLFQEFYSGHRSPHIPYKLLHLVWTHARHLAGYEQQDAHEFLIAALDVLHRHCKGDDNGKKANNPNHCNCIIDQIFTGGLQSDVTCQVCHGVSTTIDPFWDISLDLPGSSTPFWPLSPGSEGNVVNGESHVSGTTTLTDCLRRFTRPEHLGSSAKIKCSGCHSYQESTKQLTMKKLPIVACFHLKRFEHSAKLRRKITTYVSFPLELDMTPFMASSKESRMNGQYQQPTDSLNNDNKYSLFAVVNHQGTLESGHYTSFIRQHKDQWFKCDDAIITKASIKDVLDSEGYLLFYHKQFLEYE
Procedure, shortened: as §1

USP24 = USP24 (UniProt Q9UPU5)
Procedure, shortened: as §1

USP25 = target: T3, USP25 (UniProt Q9UHP3)
T3 sequence (whole entry): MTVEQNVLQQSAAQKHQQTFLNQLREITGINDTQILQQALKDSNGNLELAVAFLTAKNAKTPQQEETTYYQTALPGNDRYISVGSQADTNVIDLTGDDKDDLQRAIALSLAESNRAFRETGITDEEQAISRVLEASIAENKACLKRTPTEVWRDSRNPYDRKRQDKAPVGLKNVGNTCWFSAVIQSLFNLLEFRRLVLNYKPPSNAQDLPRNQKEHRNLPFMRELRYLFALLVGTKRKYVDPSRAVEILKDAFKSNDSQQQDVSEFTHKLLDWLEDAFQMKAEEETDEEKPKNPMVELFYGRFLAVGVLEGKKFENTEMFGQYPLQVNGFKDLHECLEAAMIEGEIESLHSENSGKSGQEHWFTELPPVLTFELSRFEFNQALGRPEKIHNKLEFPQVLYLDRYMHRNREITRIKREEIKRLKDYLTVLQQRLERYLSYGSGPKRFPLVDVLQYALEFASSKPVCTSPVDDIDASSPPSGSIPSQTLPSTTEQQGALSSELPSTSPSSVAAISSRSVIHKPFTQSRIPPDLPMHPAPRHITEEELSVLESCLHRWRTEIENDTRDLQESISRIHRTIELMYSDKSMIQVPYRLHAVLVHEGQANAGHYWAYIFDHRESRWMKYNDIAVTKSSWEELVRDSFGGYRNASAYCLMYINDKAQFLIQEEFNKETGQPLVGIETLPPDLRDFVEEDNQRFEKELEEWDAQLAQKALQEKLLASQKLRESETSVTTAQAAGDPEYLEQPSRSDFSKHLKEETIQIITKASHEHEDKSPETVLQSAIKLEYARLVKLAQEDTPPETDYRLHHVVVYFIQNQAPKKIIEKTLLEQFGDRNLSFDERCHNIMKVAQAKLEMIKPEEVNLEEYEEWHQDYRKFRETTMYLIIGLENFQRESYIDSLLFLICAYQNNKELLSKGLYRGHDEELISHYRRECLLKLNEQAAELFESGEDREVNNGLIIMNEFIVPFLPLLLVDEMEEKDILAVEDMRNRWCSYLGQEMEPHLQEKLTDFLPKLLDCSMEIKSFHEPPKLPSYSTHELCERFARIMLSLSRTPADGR
Procedure, shortened: as §1

USP28 = target: T4, USP28 (UniProt Q96RU2)
T4 sequence (whole entry): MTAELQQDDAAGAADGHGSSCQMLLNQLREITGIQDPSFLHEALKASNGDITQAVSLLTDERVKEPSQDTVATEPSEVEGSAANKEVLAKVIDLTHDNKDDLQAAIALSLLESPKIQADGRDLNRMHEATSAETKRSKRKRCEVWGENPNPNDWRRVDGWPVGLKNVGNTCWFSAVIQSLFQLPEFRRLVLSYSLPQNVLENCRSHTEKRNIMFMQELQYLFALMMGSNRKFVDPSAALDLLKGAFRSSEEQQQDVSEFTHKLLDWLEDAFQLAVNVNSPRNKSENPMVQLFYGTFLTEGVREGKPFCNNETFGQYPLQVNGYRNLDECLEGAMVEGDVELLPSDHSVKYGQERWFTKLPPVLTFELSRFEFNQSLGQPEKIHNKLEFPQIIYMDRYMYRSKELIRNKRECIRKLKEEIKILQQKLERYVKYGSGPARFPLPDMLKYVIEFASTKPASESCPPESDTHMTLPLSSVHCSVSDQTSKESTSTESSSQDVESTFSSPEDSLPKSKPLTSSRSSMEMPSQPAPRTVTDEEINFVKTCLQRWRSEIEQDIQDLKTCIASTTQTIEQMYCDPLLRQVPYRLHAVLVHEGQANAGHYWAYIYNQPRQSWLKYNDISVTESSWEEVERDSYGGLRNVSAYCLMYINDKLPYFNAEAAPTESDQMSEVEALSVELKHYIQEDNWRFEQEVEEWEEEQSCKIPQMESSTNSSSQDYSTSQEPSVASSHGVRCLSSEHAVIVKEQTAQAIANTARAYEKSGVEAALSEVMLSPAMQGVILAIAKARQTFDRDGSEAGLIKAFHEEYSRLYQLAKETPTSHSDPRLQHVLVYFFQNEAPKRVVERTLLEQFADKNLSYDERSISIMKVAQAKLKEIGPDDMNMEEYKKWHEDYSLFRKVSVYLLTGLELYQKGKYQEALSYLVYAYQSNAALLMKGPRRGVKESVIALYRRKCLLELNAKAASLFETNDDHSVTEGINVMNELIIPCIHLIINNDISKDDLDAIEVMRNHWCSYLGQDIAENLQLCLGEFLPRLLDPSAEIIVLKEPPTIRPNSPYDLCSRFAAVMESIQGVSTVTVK
Procedure, shortened: as §1

Measured: log2 ratio of Biotin-Ahx-Ub-VS probe labelling

Sequence of USP24 (Q9UPU5 whole entry): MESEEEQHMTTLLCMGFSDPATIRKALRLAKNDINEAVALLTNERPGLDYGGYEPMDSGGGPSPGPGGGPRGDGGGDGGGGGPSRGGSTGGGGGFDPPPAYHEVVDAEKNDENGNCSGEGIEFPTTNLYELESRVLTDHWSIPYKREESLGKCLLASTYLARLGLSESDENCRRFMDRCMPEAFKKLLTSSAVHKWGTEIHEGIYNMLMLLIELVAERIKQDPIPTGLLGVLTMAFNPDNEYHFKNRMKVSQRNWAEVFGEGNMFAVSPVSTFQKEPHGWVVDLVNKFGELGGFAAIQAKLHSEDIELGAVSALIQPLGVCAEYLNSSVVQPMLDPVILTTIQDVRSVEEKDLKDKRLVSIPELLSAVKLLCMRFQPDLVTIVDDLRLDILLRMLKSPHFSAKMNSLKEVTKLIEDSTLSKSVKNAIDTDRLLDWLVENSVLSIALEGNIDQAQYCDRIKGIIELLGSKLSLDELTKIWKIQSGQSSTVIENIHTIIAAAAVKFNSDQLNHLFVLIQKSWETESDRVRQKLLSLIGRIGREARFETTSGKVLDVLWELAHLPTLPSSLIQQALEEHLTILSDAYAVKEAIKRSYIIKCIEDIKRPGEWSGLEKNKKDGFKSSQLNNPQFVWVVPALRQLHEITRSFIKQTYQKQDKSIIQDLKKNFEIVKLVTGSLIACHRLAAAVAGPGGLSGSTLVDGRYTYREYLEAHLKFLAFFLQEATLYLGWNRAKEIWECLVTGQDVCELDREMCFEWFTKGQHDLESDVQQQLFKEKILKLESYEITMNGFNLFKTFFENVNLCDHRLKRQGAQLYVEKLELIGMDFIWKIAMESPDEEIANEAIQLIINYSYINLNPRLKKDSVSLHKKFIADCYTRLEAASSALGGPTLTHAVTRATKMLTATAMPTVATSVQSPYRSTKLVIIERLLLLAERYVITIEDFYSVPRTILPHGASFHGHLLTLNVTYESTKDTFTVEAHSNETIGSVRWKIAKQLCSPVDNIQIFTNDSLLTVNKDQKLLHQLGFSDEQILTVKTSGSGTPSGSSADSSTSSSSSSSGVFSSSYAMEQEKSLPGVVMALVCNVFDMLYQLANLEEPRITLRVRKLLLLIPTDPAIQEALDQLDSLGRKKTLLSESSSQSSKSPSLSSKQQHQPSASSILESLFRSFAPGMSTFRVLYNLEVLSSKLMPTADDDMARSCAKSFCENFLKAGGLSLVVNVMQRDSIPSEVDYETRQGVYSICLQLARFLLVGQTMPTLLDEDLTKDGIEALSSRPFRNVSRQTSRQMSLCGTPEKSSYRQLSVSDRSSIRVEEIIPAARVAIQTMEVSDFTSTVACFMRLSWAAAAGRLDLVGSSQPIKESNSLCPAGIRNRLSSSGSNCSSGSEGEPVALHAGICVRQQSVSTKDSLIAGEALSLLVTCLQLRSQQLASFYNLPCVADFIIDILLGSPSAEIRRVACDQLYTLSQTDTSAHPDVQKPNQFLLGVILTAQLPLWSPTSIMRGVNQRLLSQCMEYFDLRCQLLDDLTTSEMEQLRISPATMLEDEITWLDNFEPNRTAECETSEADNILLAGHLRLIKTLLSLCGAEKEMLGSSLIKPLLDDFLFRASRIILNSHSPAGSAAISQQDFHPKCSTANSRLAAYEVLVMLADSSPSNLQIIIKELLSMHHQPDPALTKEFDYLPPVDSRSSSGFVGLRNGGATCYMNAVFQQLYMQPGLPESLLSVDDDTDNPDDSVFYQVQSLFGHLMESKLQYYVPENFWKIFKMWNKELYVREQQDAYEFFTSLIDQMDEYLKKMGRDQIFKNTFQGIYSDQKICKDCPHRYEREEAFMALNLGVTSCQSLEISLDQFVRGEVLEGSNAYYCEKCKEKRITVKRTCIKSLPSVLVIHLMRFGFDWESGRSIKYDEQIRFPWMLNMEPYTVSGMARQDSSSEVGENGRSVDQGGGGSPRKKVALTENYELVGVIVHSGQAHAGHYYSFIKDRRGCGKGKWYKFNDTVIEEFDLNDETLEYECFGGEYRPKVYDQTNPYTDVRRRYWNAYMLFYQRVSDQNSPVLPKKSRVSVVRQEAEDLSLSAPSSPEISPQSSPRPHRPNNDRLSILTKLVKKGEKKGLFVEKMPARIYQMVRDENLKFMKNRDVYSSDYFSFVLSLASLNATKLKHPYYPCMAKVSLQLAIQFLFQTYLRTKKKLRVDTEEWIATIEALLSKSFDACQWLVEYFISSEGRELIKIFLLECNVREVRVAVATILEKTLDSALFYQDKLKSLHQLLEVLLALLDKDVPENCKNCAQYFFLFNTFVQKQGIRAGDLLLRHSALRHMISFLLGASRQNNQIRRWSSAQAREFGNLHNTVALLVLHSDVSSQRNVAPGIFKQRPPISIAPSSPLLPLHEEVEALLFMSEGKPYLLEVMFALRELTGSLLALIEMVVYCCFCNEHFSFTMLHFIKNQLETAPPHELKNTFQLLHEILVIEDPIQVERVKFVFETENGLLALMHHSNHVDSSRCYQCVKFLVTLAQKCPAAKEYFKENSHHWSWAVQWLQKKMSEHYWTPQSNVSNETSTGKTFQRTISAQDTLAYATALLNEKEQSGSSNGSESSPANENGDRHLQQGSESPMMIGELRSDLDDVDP

O=C(CCl)NC1CCC2(CC1)OCCO2
inactive: USP19 -0.189 | USP22 -0.165 | USP24 -0.301 | USP25 -0.49 | USP28 -0.665
